MCF10A rerep = induces DNA re-replication in MCF 10a normal breast cells. MCF 10A DNA re-replication, Hoechst nuclear intensity, 48 h. Potency, µM (series often up to 46.1 µM), for inactives: at the top dose activity, positive = re-replication, actives largely listed as activators. 2.9% of 350,000 active. AID 624296; further: potency means the concentration at half of the fitted maximal effect; % of control where 0% means no effect; nearly all actives have a fitted effect of over 50% in size
SW480 rerep = inducers of DNA re-replication in SW480 colon cancer cells; 1.8% of 340,000 active; SW480 DNA re-replication, Hoechst DNA content imaging, 48 h; Potency, µM (top dose mostly 46.1 µM), without a hit: at the highest dose re-replication activation, hits mostly activators; AID 624297; further: potency means the concentration at half of the fitted maximal effect; % of control where 0% means no effect; nearly all actives have a fitted effect of over 55% in size
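Cells (250 per well) received 23 nL compound or DMSO by pin tool and were kept 48 hr at 37 C, 5% CO2. Nuclei were then stained with Hoechst for 40 min and scanned for DNA content.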
PINK1 expr mod = modulators of PINK1 expression; PINK1 immunofluorescence, high-content cytometry, 24 h; Potency, µM (titrated, usually from 76.6 µM), for the others: at the highest dose activation (PINK1 increase), hits mostly activators; 0.2% of 410,000 active; AID 624263; active means well fitted activation curve with a large enough effect; inconclusive means small, poorly fitted or top-dose-only effect; cell line not stated here; further: potency means the concentration at half of the fitted maximal effect; % of control where 0% means no effect; nearly all actives have a fitted effect of over 65% in size
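Cells are seeded, rested 12 hours, then given compound at five concentrations or DMSO for 24 hours. After fixation, blocking and antibody staining, PINK1 amount and mitochondrial localization are scored; CCCP serves as control.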
IL1B secr inh = blocks inflammasome-driven IL-1 beta release. AID 743279. 4.7% of 360,000 active. THP-1 LPS/ATP IL-1B secretion, AlphaLISA, 16 h; active compounds read low. activity change, % at 57.5 µM; in the data active means activity change below about -50%; inconclusive means mostly about -30% to -49%; further: on the % scale 0 is the no-effect control and ±100 the full control effect
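Secreted IL-1B measured by AlphaLISA bead assay after 16 h compound exposure of THP-1 cells; compounds (final up to 57.5 uM) added 1 h before LPS (250 ng/mL) and ATP (1.25 mM) stimulation; lower signal means less secretion.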
ATXN2 expr inh = ATXN2 expression inhibition; 0.72% of 360,000 active; HEK-293 ATXN2-luciferase reporter, luminescence, 24 h; Potency, µM (highest dose often 57 µM), inactives show at the top dose activity change, negative = inhibition, usual class: inhibitors; further: potency means the concentration at half of the fitted maximal effect; on the % scale 0 is the no-effect control and ±100 the full control effect; nearly all actives have a fitted effect of over 55% in size
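qHTS (up to 57 uM final) was run with 24 h compound exposure of reporter cells at 37 °C. Each well was multiplexed: SteadyGlo luminescence measured ATXN2-luciferase expression after a fluorogenic Gly-Phe-AFC viability readout (25 uM final).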
S2 tox = cell viability loss in ATXN counter-screen | S2 cells (HEK-293 line with an ATXN2-luciferase reporter) viability, CellTiter-Fluor protease fluorescence, 24 h | Potency, µM (doses to about 56.7 µM), actives largely listed as cytotoxic | 0.49% of 400,000 active; further: potency means the concentration at half of the fitted maximal effect; nearly all actives have a fitted effect of over 40% in size
The depositor's hits bear a star; [ ] = dose if it differs, or a comment. Most compounds without a hit are left out; they make up all but 7.1% or so of the library. Unless noted, the call rests on the fitted dose curve; in most records, active means well fitted curve in the direction sought with a large enough effect; inconclusive means small, poorly fitted or top-dose-only effect, or another doubt; inactive means no such curve, though single readings can be large; an effect the other way counts as inactive or inconclusive.

For O=C(NNc1nc(-c2ccccc2)cs1)c1ccco1 the results were MCF10A rerep 3%, SW480 rerep 18µM*, PINK1 expr mod 4%, IL1B secr inh -14, ATXN2 expr inh 10% and S2 tox inactive.
`CCOC(=O)c1ccccc1NC(=O)c1ccc(F)cc1` gave MCF10A rerep -11%, SW480 rerep 5%, PINK1 expr mod 2%[38.3 µM], IL1B secr inh -24, ATXN2 expr inh -4% and S2 tox inactive.
CCN1CCN(c2nc(-c3ccccn3)nc3ccccc23)CC1 was read as MCF10A rerep 6%, SW480 rerep inconclusive, PINK1 expr mod inconclusive, IL1B secr inh 40, ATXN2 expr inh inconclusive and S2 tox inactive.
COc1ccc(C=O)cc1COc1ccc2c(c1)OCO2 was read as MCF10A rerep inconclusive, SW480 rerep 3.7µM*, PINK1 expr mod 11%, IL1B secr inh 47, ATXN2 expr inh 74% and S2 tox inactive.
Cc1ccc(C2CC2c2n[nH]c(=S)n2-c2cccc(Cl)c2)cc1 (centres undefined) was read as MCF10A rerep 23µM*, SW480 rerep -5%, PINK1 expr mod 1%, IL1B secr inh 31, ATXN2 expr inh -6% and S2 tox inactive.
CNc1nc(-c2ccccc2)c(-c2ccccc2)s1 was read as PINK1 expr mod 4%.
`O=C(COCc1cc(-c2cccs2)on1)N1CCN(c2ccccc2)CC1` gave PINK1 expr mod 1%.
COc1ccccc1-c1cc(C(F)(F)F)nc(N2CCCC2)n1 was read as MCF10A rerep 26µM*, SW480 rerep 18%, PINK1 expr mod 13%, IL1B secr inh 30, ATXN2 expr inh 4% and S2 tox inactive.
For O=c1cc(SCc2ccccc2)nc[nH]1 the results were MCF10A rerep 0%, SW480 rerep -6%, PINK1 expr mod 5%, IL1B secr inh -80*, ATXN2 expr inh 6% and S2 tox inactive.
Screening CC1Cc2ccccc2N1C(=O)CN1CCC(n2nnc3cc(C(F)(F)F)ccc32)CC1 (centres undefined) returned MCF10A rerep -4%, SW480 rerep 10%, PINK1 expr mod -2%, IL1B secr inh -58*, ATXN2 expr inh -22% and S2 tox inconclusive.
O=C(NCc1cccnc1)c1ccc(COc2ccccc2Br)cc1 was read as MCF10A rerep 8%, SW480 rerep 9%, PINK1 expr mod 0%, IL1B secr inh -87*, ATXN2 expr inh inconclusive and S2 tox inconclusive.
O=C(Cn1cnc2c(NCc3ccccc3)ncnc21)NCc1ccc2c(c1)OCO2 was read as MCF10A rerep inconclusive, SW480 rerep inconclusive, PINK1 expr mod 3%, IL1B secr inh 12, ATXN2 expr inh -30% and S2 tox inconclusive.
Screening Cc1ccc(N2NC(=O)/C(=C\c3cc4c(cc3[N+](=O)[O-])OCO4)C2=O)cc1C returned MCF10A rerep 18µM*, SW480 rerep 0%, PINK1 expr mod 6%, IL1B secr inh -105*, ATXN2 expr inh inconclusive and S2 tox inconclusive.
Screening O=C(NC1CCN(Cc2ccccc2)CC1)c1ccccc1Cl returned MCF10A rerep -1%, SW480 rerep -14%, PINK1 expr mod -1% and IL1B secr inh -6.
`O=[N+]([O-])c1ccc(NCc2ccc3c(c2)OCO3)cc1` gave MCF10A rerep -1%, SW480 rerep -4%, PINK1 expr mod 0%, IL1B secr inh -14, ATXN2 expr inh 0% and S2 tox inactive.
`COc1cc(=O)n2c(c1C(=O)NCc1ccco1)CCN(Cc1cccc(C)n1)CC2` gave PINK1 expr mod -1% and S2 tox inactive.
Cc1ccc2nc(NC(=O)C3CCN(S(=O)(=O)c4cccs4)CC3)sc2c1 was read as MCF10A rerep 2%, SW480 rerep 9%, PINK1 expr mod 0%[38.3 µM], IL1B secr inh -76*, ATXN2 expr inh inconclusive and S2 tox inactive.
For COc1ccc(-c2noc(CCC(=O)NCC3CCN(Cc4cccc(C)c4)CC3)n2)cc1 the results were MCF10A rerep 26%, SW480 rerep 8%, PINK1 expr mod 0%, IL1B secr inh -72*, ATXN2 expr inh -14% and S2 tox inconclusive.
`CCN(CC)C(=O)/C(=C\c1cccc([N+](=O)[O-])c1)NC(=O)c1ccco1` gave MCF10A rerep -17%, SW480 rerep -121%, PINK1 expr mod 1%, IL1B secr inh 5, ATXN2 expr inh 2% and S2 tox inconclusive.
Screening CNc1ccc(C(=O)OCC(=O)Nc2ccnn2C(C)C)cc1[N+](=O)[O-] returned MCF10A rerep -4%, SW480 rerep -7%, PINK1 expr mod 0%, IL1B secr inh 39, ATXN2 expr inh -35% and S2 tox inactive.
Cc1ccc(-n2c(C3CC3c3ccc(Cl)cc3)n[nH]c2=S)cc1 (centres undefined) was read as MCF10A rerep inconclusive, SW480 rerep inconclusive, PINK1 expr mod -5%[38.3 µM], IL1B secr inh 63, ATXN2 expr inh 20% and S2 tox inactive.
`O=C(Nc1ccc(Cl)cc1)Nc1nnc(CSCc2ccccc2Cl)s1` gave MCF10A rerep 123%, SW480 rerep 3%, PINK1 expr mod 40µM*, IL1B secr inh 11, ATXN2 expr inh 0% and S2 tox inactive.
`N#C/C(=C\c1cn(CC(=O)N2CCCCC2)c2ccccc12)C(=O)NCc1ccc2c(c1)OCO2` gave MCF10A rerep 1%, SW480 rerep 1.6µM*, PINK1 expr mod 0%, IL1B secr inh -17, ATXN2 expr inh 1% and S2 tox inconclusive.
`COc1ccc2c(-c3ccccc3)cc(SCC(=O)N(C)C)nc2c1` gave MCF10A rerep 18%, SW480 rerep -3%, PINK1 expr mod 2%, IL1B secr inh -68*, ATXN2 expr inh -15% and S2 tox inactive.
Screening COc1ccc(NCc2nc3ccccc3n2CCOc2ccccc2)cc1 returned MCF10A rerep inconclusive, SW480 rerep 2%, PINK1 expr mod -2%, IL1B secr inh -114*, ATXN2 expr inh 71% and S2 tox inactive.
